Source: PubChem BioAssay
This excerpt belongs to a sample that is enriched for hits.
PGK inhibitor = blocks T. brucei phosphoglycerate kinase | PGK/GAPDH coupled, Kinase-Glo luminescence, 60 min | Potency, µM (top dose mostly 57.5 µM), actives largely listed as inhibitors | actives 0.043% (n = 380,000); also: nearly all actives have a fitted effect of over 60% in size
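Luminescent ATP detection (Kinase-Glo Plus) follows a 60-minute room-temperature incubation, with wells lacking PGK as controls. Buffer: 100 mM TEA (pH 7.6), 5 mM MgCl2, 0.01% Tween-20. Coupling enzyme GAPDH (100 nM final) supplies unstable 1,3-BPG in-well.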
Pin1 inhibitor = human Pin1 inhibition; Q13526; Pin1 FP peptide displacement, HiFluor488, 10 min; Potency, µM (titrated, usually from 115 µM), most hits filed as inhibitors; actives 0.009% (n = 390,000); AID 504891; active = well fitted inhibition curve with a large enough effect in the polarisation, with a control signal flat, not every such curve was filed as active; inconclusive = small, poorly fitted or top-dose-only effect, or effect the other way, or a change in a side signal; inactive = no such curve, though single readings can be large or run the other way; the % refers to the polarisation
Target sequence (Q13526 whole entry, looked up): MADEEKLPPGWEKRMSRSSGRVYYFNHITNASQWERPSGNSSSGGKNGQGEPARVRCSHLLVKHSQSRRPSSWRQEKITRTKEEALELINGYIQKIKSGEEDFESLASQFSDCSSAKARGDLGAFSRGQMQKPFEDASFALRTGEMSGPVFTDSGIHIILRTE
Tb PFK inh = inhibitors of T. brucei phosphofructokinase | Potency, µM (highest dose often 57.5 µM), hits mostly inhibitors | actives 0.17% (n = 330,000) | O15648 | T. brucei PFK, ADP-Glo luminescence; also: nearly all actives have a fitted effect of over 60% in size
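Compounds were pin-transferred as a titration series up to 57 uM into substrate buffer (0.5 mM F6P, 0.1 mM ATP, pH 8.0), then 1.25 nM PFK was added and reactions ran 45 min before ADP-Glo detection.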
PI5P4Ka inh = blocks human PI5P4K alpha kinase activity; P48426; PI5P4Kalpha enzyme, ADP-Glo luminescence, 60 min; hits give low values; max response, %; actives 1.2% (n = 330,000); active = max response of -50% or lower; inconclusive = between -30% and -50%; inactive = -30% or higher; also: value at the top dose of about 77 µM
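Reactions run in 0.038 M HEPES pH 7.4, 0.28 mM EGTA, 0.1% CHAPS and 5% DMSO, with PI5P4Kalpha, substrate, compound and 5 microM ATP final, one hour at room temperature. Readout is ADP-Glo luminescence.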
PI4K2A block = PI4K2A (human) kinase inhibition. Q9BTU6. purified PI4K2A, ADP-Glo luminescence, 1 h; hits give low values. activity change, negative = inhibition, % at 76.9 µM. actives 0.13% (n = 420,000). AID 1346378; in the data active = activity change below about -50%; inconclusive = mostly about -30% to -49%
Target sequence (Q9BTU6 whole entry, looked up): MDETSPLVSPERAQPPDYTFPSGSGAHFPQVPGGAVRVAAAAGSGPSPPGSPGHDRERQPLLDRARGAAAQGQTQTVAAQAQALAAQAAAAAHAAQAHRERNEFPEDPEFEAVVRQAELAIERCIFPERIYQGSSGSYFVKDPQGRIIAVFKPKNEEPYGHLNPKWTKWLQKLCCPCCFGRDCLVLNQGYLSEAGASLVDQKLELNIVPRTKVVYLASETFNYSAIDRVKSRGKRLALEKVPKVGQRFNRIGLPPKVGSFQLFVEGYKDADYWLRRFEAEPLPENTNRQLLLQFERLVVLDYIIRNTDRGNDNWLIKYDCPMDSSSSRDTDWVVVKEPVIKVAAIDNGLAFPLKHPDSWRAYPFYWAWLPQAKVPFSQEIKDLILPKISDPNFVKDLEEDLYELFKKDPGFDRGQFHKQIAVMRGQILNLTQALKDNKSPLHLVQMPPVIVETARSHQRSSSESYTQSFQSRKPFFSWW
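PI4K2A activity was measured by ADP-Glo luminescence: enzyme (4 ug/mL stock) and phosphatidylinositol (1.2 mM stock) in Tris pH 7.5/MgCl2/EGTA/Triton X-100 buffer were reacted with ATP (300 microM stock) for one hour at ambient temperature.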
Numbers stand for hits; . = inactive; ? = inconclusive; / = no result shown; [ ] = another dose, or the depositor's remark. Unless noted, calls follow the shape of the dose curve; as a rule, active = well fitted curve in the direction sought with a large enough effect; inconclusive = small, poorly fitted or top-dose-only effect, or another doubt; inactive = no such curve, though single readings can be large; an effect the other way counts as inactive or inconclusive.

SMILES | PGK inhibitor | Pin1 inhibitor | Tb PFK inh | PI5P4Ka inh | PI4K2A block
CC(CC(C#N)(c1ccccc1)C(C)C)N(C)C (stereo not given) | / | / | / | / | .
Cc1nc2scc(-c3ccccc3)c2c(=O)n1N | . | . | . | . | .
COc1ccccc1NC(=O)Nc1nc(CC(=O)Nc2cccc(F)c2)cs1 | . | . | . | . | .
COc1ccc2c(c1)c(CC(=O)OC/C=C(\C)CC/C=C(\C)CCC=C(C)C)c(C)n2C(=O)c1ccc(Cl)cc1 | / | / | / | / | .
COC(=O)Cc1[nH]n(-c2nc3ccccc3s2)c(=O)c1C(C)=O | . | . | . | . | -53
CC(=O)Nc1ccc(NC(=O)CN2C(=O)CCc3cc(S(=O)(=O)N4CCCCC4)ccc32)cc1 | . | . | / | / | .
CCOC(=O)C1=C(C)N(CCCC(=O)O)C(=O)NC1c1ccccc1OS(=O)(=O)c1ccc([N+](=O)[O-])cc1 (stereo not given) | . | . | / | ? | .
CC(=O)Nc1ccc(NC(=O)CSc2nnc(-c3n[nH]c4c3CCC4)n2N)cc1 | / | / | / | / | .
Cc1cccc(-c2onc3ccc(C(=O)/C=C/N(C)C)cc23)c1 | / | . | . | -68 | .
O=C1c2ccccc2C(=O)N1c1noc2ccccc12 | / | . | / | / | /
Cc1nc(NC(=O)c2ccco2)sc1C(=O)O | ? | . | . | ? | -67.2
Cc1cc2c(s1)c1cnn(Cc3ccc(C)c(F)c3F)c(=O)c1n2C | / | . | / | / | /
COC(=O)[C@@]12CCCCC=C1N(CCc1ccc(Cl)cc1)C(=O)[C@H]2CC(=O)NCC12CC3CC(CC(C3)C1)C2 | / | / | / | / | .
O=C(O)C1CSC(c2ccco2)N1 (stereo not given) | ? | / | ? | -80 | .
COc1c(Br)cc(/C=N/n2c(-c3ccccc3)n[nH]c2=S)c(O)c1Br | . | . | . | -55.1 | .
CN(C)CCNC(=S)Nc1cccc(Cl)c1 | . | . | . | . | -51
O=C(Cn1sc2ccccc2c1=O)Nc1ccc(F)cc1 | . | / | / | -91 | .
Cn1c2ccccc2c2cc(/C=N/NC(=O)c3ccc(O)cc3O)ccc21 | . | . | . | -62 | .
COCCCN1C(=O)[C@H](CC(=O)NCc2ccc(C)o2)[C@]2(C(=O)OC)CCCCC=C12 | / | / | / | / | .
C[C@H](O)[C@@H]1CN2CCc3c([nH]c4cccc(-c5ccc6c(c5)OCO6)c34)[C@@H]2C[C@@H]1N(C)C(=O)c1ccco1 | / | / | / | / | .
CC(=O)c1ccc(NC(=O)CN2C(=O)CCc3cc(S(=O)(=O)N4CCC(C)CC4)ccc32)cc1 | 25µM | . | / | / | .
Cc1cc(C2C(C#N)=C(N)SC(N)=C2C#N)c(C)s1 | . | ? | . | -56 | .
O=C(CN1C(=O)N/C(=C\c2ccccc2OCc2ccc(C(=O)O)cc2)C1=O)Nc1ccccc1F | . | / | . | -51 | .
CCOC(=O)C1CCCN(C(=O)c2cc(-c3ccncc3)nc3ccccc23)C1 (stereo not given) | . | . | . | . | .
CCN(CC)C(=O)COC(=O)c1cc(-c2ccc(OC)cc2)nc2ccccc12 | . | . | . | / | .
SMILES | PGK inhibitor | Pin1 inhibitor | Tb PFK inh | PI5P4Ka inh | PI4K2A block
O=[S+]([O-])(c1ccc2c(c1)OCCO2)N1CCN([S+](=O)([O-])c2c(F)cc(Br)cc2F)CC1 | / | . | / | / | /
O=C(C=P(c1ccccc1)(c1ccccc1)c1ccccc1)c1ccccc1-c1ccccc1C(=O)C=P(c1ccccc1)(c1ccccc1)c1ccccc1 | . | ? | / | -65 | .
O=C(O/N=C1/CCCc2occc21)c1ccc(F)cc1 | . | . | . | -58.2 | .
O=C(Nc1cccc2c(=O)[nH][nH]c(=O)c12)c1ccc([N+](=O)[O-])cc1 | / | / | / | -64.5 | .
Nc1nc(N)c(N=Nc2ccc(S(N)(=O)=O)cc2)c(=O)[nH]1 | . | . | . | -61.8 | .
COc1ccc(OC)c(-c2cc(C(=O)Nc3c(C)nn(Cc4ccc(Cl)cc4)c3C)no2)c1 | . | . | . | / | .
CCN(CC)C(=O)CSc1nc2ccc(NC(=O)CSc3nccn3C)cc2s1 | .[11.5 µM] | ? | . | / | .
Nc1[nH]c2cc(C(F)(F)F)ccc2c1C(=O)NC1CCCCC1 | / | / | / | / | .
OCCCc1nc2n(n1)C(c1cccs1)C=C(c1ccccc1)N2 (stereo not given) | / | / | . | / | /
CCN(CC)C(=O)CC[C@@H]1CC[C@]2(CCCN(Cc3cccnc3)C2)O1 | / | / | / | / | .
O=C(O)/C=C/c1cn(-c2ccccc2)nc1-c1cccc([N+](=O)[O-])c1 | . | . | . | . | .
Cc1ccc(C(=S)NCS(=O)(=O)c2ccc(C)cc2)cc1 | . | . | 27µM | / | .
COc1ccc(-n2c(SCC(=O)Nc3ccc(OCc4ccccc4)cc3)nnc2-c2ccc(C)cc2)cc1 | / | / | / | / | .
N#Cc1c(N)nc(N)nc1Nc1ccc(Br)cc1 | . | . | ? | -52 | .
COc1cccc(/C(O)=C/c2nc3ccc(C(=O)NCCc4ccc(Cl)cc4)cc3[nH]c2=O)c1 | . | ? | . | -92.9 | .
COc1cc(-c2cnc3c(NC=O)cc(-c4ccccc4)cn23)cc(OC)c1OC | / | / | / | . | .
COc1ccccc1Nc1n[nH]c(=S)s1 | . | . | ? | -78 | .
O=C(O)Cc1ccc(NC(=O)c2ccc3c(c2)C(=O)N(Cc2ccco2)C3=O)cc1 | . | ? | . | . | .
O=C1NC(=O)/C(=C\c2ccc(Cl)nc2)S1 | / | . | . | ? | .
Cc1cc2c(s1)c1cnn(Cc3ccc(F)cc3Cl)c(=O)c1n2C | / | . | / | / | /
CC1(C)NC(=O)N(CC(=O)OCC(=O)c2ccc(Br)s2)C1=O | . | . | . | -63.8 | .
Cc1ccc(-c2nc(N)s[n+]2-c2ccccc2)cc1 | . | . | ? | -80 | .
O=C(/C=C/c1ccco1)NCCc1ccccc1 | . | . | . | . | .
C[C@H]1/C=C/CC(=O)N[C@@H](c2ccccc2)[C@@H](C)/C=C/CC(=O)N[C@H]1c1ccccc1 | / | / | / | / | .
Nc1nc(N)c(N=Nc2ccc(SCC(=O)O)cc2)c(=O)[nH]1 | . | . | . | -64.1 | .
SMILES | PGK inhibitor | Pin1 inhibitor | Tb PFK inh | PI5P4Ka inh | PI4K2A block
O=C(Cn1sc2ccccc2c1=O)Nc1ccc(Br)cc1 | . | / | / | -83 | .
O=C1N=c2ccccc2=C1c1sc(NS(=O)(=O)Cc2ccccc2)nc1O | . | . | . | -54 | .
N#CCC(=O)Nc1ccc(C(=O)OCC(=O)Nc2ccc3ccccc3c2)cc1 | . | ? | . | -51 | .
O=C1/C(=C/c2ccc(O)c(O)c2)SC(=S)N1Nc1ccccc1 | . | . | . | -61 | .
O=C(CNC(=O)c1ccccc1Cl)OC(C(=O)Nc1cc(C(F)(F)F)ccc1Cl)c1ccccc1 (stereo not given) | / | . | / | / | /
CCCNC(=O)N(C)C[C@@H]1Oc2ncc(Br)cc2C(=O)N([C@H](C)CO)C[C@@H]1C | . | / | / | . | .
N#C/C(=C\c1ccc(O)c(O)c1)C(=O)c1ccc(O)c(O)c1 | 1.1µM | . | ? | -60 | .
CNc1nc(-c2ccccc2)[n+](-c2ccc(C)cc2)s1 | . | . | ? | -99 | .
